Test [1] in a line: reducers of endogenous Her2 protein level, primary screen, SKBR3 breast tumor cells, AlphaScreen, ATP viability (AID 461;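 active means Her2 level under about 52% in both replicate screens, with viability over 70% of control, limit read from the data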;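 on Her2 level: lower value means less Her2 protein in the cells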;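 on viability: percent of carrier control wells set as 100% viability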). The conditions noted are these: 18-24 h, measured here: SKBR3 viability, ATP luminescence, at 10 µM.
For test [2], the target named is Receptor tyrosine-protein kinase erbB-2 (Homo sapiens) (UniProt P04626). Described as above. As to conditions: 18-24 h, at 10 µM, stronger effect = lower value.
Chain of Receptor tyrosine-protein kinase erbB-2 (Homo sapiens) (P04626 whole entry, looked up): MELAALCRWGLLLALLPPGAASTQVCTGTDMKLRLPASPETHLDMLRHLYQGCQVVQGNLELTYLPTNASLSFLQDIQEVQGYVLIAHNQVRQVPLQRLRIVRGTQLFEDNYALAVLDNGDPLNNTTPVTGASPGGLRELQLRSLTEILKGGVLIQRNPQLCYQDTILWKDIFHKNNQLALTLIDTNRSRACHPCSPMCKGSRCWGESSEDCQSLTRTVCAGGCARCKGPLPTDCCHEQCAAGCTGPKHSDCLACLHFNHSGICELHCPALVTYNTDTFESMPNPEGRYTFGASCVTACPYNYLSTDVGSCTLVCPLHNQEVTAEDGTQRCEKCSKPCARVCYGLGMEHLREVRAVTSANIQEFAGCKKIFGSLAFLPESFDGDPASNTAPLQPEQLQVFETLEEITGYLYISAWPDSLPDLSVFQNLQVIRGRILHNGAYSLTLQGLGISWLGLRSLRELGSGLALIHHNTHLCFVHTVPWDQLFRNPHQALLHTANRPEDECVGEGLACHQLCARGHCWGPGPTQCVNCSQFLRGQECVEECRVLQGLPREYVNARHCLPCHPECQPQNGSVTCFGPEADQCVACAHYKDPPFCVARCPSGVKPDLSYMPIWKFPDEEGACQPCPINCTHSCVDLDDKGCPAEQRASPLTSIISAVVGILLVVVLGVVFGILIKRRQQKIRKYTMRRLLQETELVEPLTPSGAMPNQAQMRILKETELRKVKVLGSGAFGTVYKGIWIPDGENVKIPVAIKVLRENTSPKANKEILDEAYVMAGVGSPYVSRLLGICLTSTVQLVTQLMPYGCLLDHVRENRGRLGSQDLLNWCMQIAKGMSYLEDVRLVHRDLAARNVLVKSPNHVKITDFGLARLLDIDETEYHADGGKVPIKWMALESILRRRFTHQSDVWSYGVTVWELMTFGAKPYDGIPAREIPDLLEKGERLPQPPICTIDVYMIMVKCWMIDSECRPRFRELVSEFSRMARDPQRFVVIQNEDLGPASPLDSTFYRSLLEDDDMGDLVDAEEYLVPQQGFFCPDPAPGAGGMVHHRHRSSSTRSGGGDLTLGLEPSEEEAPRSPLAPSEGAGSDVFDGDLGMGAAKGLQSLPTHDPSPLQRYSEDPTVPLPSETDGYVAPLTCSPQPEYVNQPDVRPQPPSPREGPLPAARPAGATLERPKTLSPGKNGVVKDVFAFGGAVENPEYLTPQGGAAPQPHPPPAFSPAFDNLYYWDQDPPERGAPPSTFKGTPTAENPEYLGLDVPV
A short description of test [3]: SK-BR-3 cell growth inhibitors, pilot screen, 24 h, human (AID 572;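 active means viability at or below 10% of carrier control in both of two separate runs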;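 further: compound exposure lasted between 18 and 24 h rather than exactly 24 h; 100% = carrier-treated control wells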). The conditions noted are these: SK-BR-3 viability, CellTiter-Glo luminescence, at 10 µM, stronger effect = lower value. (In general: Cellular ATP, detected with luciferase, serves as a proxy for viable cell number.)
The nature of test [4]: HUVEC growth inhibition – cell-based, human, primary screen (AID 575;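 active means viability at or below 30% in both replicate assays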;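 further: 100% = median of untreated cell wells with 0.1% DMSO on each plate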). The conditions noted are these: HUVEC proliferation, CellTiter-Glo luminescence, 72 h; at 10 µM; stronger effect = lower value.
Test [5] is described as follows: growth inhibitors of H69AR lung tumor, primary screen, human, duplicate replicates (AID 580).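 Further: 100% = mean luminescence of untreated wells and 0% = no signal.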 The conditions noted are these: H69AR lung tumor cells viability, ATP luminescence, 72 h; at 10 µM; stronger effect = lower value.
A short description of test [6]: reversal of MRP1-mediated doxorubicin resistance, pilot screen, H69AR cells, doxorubicin co-treatment (AID 601;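 active means viability loss from added drug above about 55%, and viability with drug at most 40%, in both replicates, limit read from the data, passing the limit was not always enough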). As to conditions: CellTiter-Glo, 72 h, at 10 µM; for differential viability (reversal): stronger effect = higher value.
Test [7] can be described thus: 384-well plate pilot, post-Golgi transport modulator project, inhibition of yeast transport mutant growth (AID 636; in the data active means inhibition above about 31%). The conditions noted are these: absorbance 615 nm, about 18 h, stronger effect = higher value.
Test [8] is described as follows: growth suppression of yeast trafficking mutant, preliminary HTS, modulators of trafficking downstream of Golgi apparatus project, 1536-format plate, OD 615 nm (AID 637; in the data active means inhibition above about 30%). The conditions noted are these: yeast transport mutant growth, absorbance 615 nm, 18 h; stronger effect = higher value.
Test [9] in a line: OD615 S. cerevisiae growth inhibition, permissive medium, pilot counter-assay, permissive growth control for S. cerevisiae lifespan shortening project (AID 705;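 active means growth inhibition above 25% in both replicates, a cutoff set 3 SD above the mean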). As to conditions: OD615, 24 h, at 10 µM, stronger effect = higher value.
Test [10] can be described thus: Restrictive medium S. cerevisiae growth inhibition, OD615, pilot screen of yeast lifespan reduction project, restrictive growth control (AID 706;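 active means growth inhibition above a set limit, 3 SD over mean compound inhibition, in both replicates, cut at about 43% in these data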;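 further: modified DeaD lifespan yeast strain shifted to restrictive glucose medium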). As to conditions: OD615, 48 h, at 10 µM, stronger effect = higher value.
The nature of test [11]: viability gain of MRP-1-high H69AR cells under doxorubicin, pilot screen, MRP-1 activator project, CellTiter-Glo, duplicate (AID 807;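 active means viability increase at or above a cutoff of the median across tested compounds plus 3 SD, cut at about 8.5% in these data, passing the limit was not always enough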;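 further: compound pretreatment 18-22 h then 72 h combined with doxorubicin; 0% = doxorubicin alone and 100% = vehicle without doxorubicin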). The conditions noted are these: H69AR viability with doxorubicin, CellTiter-Glo luminescence; at 10 µM; stronger effect = higher value.
The nature of test [12]: growth suppression of beta-catenin knockout HCT116, pilot screen, human colon tumor cells (AID 823;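 active means cell viability at or below a set limit in both duplicate runs, the limit being the all-compound median minus 4 SD, cut at about 23% in these data, passing the limit was not always enough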;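 further: 0% = wells killed by 20 µM Hyamine and 100% = untreated DMSO cell wells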). The conditions noted are these: CellTiter-Glo, 60 h, at 10 µM, stronger effect = lower value.
A short description of test [13]: growth suppression of PTEN-deleted HCT116, pilot screen, cell-based, HCT116 clonal line, CellTiter-Glo (AID 824;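 active means viability at or below 27.92% in each of two runs, the all-compound median minus 4 SD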;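 further: 0% = 20 µM Hyamine control and 100% = vehicle cell control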). As to conditions: 60 h, at 10 µM, stronger effect = lower value.
Test [14] can be described thus: inhibitors of the yeast RAM network, pilot screen, dse1pr::URA3 reporter, 5-FOA selection (AID 869;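 active means inhibition over a set limit, the all-compound mean plus 3 SD, in both replicate runs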;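 further: 0% = DMSO wells with no growth and 100% = 10 µM 1-NA-PP1 with full growth; RAM network block rescues cells from 5-FOA so hits raise OD615 growth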). The conditions noted are these: S. cerevisiae dse1pr::URA3 5-FOA growth, OD615, 2 d; at 10 µM; stronger effect = higher value; strain carries analog-sensitive mutant Cbk1 kinase.
A short description of test [15]: RAM signaling pathway blockade in yeast – S. cerevisiae, Pdr1DBD-CYC8 efflux-inhibited sensitized strain, primary screen (AID 1298;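 active means RAM network inhibition above 8.4% in each of two replicates, 3 SD over the compound average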;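 further: 0% = DMSO untreated cells without growth and 100% = 10 µM 1-NA-PP1 full growth; higher means more yeast growth rescued from 5-FOA killing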). As to conditions: S. cerevisiae cbk1-as DSE1-URA3 strain, 5-FOA growth OD615, 2 d; at 50 µM; stronger effect = higher value.
[16] abbreviates: H69AR cells + 2 uM doxorubicin, measured here: viability with 2 uM doxorubicin, stronger effect = lower value.
The mark [17] stands for this setting: H69AR cells, compound alone cytotoxicity.

Results filed as inconclusive are left out. Active and inactive are the calls of the source.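 How the source made its calls, unless noted: active means viability at or under a set limit in both replicates, limit being median viability minus 3 SD (cut at about 48% in these data, passing the limit was not always enough); inconclusive means at or under the limit in just one replicate; inactive means at or above the limit in both replicates.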

Regarding `Cc1ccccc1NC(=O)C1CCCN(S(=O)(=O)c2cnc[nH]2)C1` (stereo not drawn), the viability in [1] was 85.5%; in test [3], 85.5% (inactive); in test [4], 95.8% (inactive); in test [5], 92.6% (inactive); in [6] (setting [16]), 91.2%; in test [6] (setting [17]) it was 92.6%. Further, the viability is 102% (inactive) in test [12] and 101% (inactive) in test [13]. The Her2 level in test [2] was 108% (inactive). Also, the differential viability (reversal) in test [6] (H69AR cells + 2 uM doxorubicin) is 1.39% (inactive). In addition, the inhibition was -3.87% (inactive) in [7], 3.33% (inactive) in [8] and 2.71% (inactive) in test [14]. In addition, the growth inhibition in test [9] was -1.35% (inactive); in test [10] it was 0.61% (inactive). Moreover, the viability increase in test [11] was -2.13% (inactive). In test [15], the RAM network inhibition is 2.9% (inactive).

In the case of `CC1CCCCN1CCNC(=O)c1ccc2c(=O)n(CCc3ccccc3)c(=O)[nH]c2c1` (stereo not drawn), the viability in [1] is 91%; in [3], 91% (inactive); in test [4], 53.6% (inactive); in test [5], 93.5% (inactive); in test [6] (setting [16]) it was 80.8%; in [6] (setting [17]), 93.5%. For the same molecule, the figures for the viability in test [12] and in test [13] were 76.9% (inactive) and 73.4% (inactive), respectively. Further, in [2], the Her2 level is 72.5% (inactive). Besides, in [6] (H69AR cells + 2 uM doxorubicin), the differential viability (reversal) is 12.7% (inactive). Further, the inhibition in test [7] is -5% (inactive); in test [8], 1.17% (inactive); in test [14], 1.27% (inactive). In addition, the growth inhibition in [9] is -23.3% (inactive); in test [10] it was -18.5% (inactive). In addition, the viability increase in test [11] is -4.81% (inactive). For the same molecule, the RAM network inhibition in test [15] was 8.68% (inactive).

As to `COC(=O)c1oc2ccc(Br)cc2c1NC(C)=O`, the viability in test [1] was 94%; in [3], 94% (inactive); in test [4], 96.1% (inactive); in test [5] it was 98.2% (inactive); in test [6] (setting [16]) it was 94.7%; in test [6] (setting [17]), 98.2%. The viability in [12] is 102% (inactive); in test [13], 98.4% (inactive). Further, in [2], the Her2 level was 81% (inactive). The differential viability (reversal) in test [6] (H69AR cells + 2 uM doxorubicin) is 3.47% (inactive). Moreover, the inhibition in test [7] was -4% (inactive); in test [8], 1.33% (inactive); in test [14] it was 0.08% (inactive). Also, the growth inhibition was -7.17% (inactive) in test [9] and 0.76% (inactive) in [10]. In [11], the viability increase was 1.21% (inactive). Moreover, the RAM network inhibition in [15] was 2.66% (inactive).

Consider `CCOCCCNC(=O)Cn1ncc2c(=O)oc3ccccc3c21`, for which the viability in test [1] was 95%; in [3], 95% (inactive); in test [4], 81.5% (inactive); in test [5] it was 90.5% (inactive); in test [6] (setting [16]), 93.9%; in test [6] (setting [17]), 90.5%. Besides, the viability in [12] was 101% (inactive); in [13], 94.3% (inactive). Besides, the Her2 level in [2] is 98% (inactive). Besides, in [6] (H69AR cells + 2 uM doxorubicin), the differential viability (reversal) was -3.42% (inactive). Besides, the figures for the inhibition in test [7], in test [8] and in test [14] were 1.79% (inactive), -2.83% (inactive) and -0.73% (inactive), respectively. The growth inhibition in test [9] was 7.44% (inactive); in [10], 15.2% (inactive). Besides, in [11], the viability increase is -0.6% (inactive). The RAM network inhibition in test [15] is 1.15% (inactive).

Broadly, the viability is a read-out of living cells in per cent, often relative to untreated cells. Usually inhibition stands for the drop in the measured response relative to a control, in per cent.
